Results as given in PubChem BioAssay (EPA / NIEHS).
“And” between values parts separate entries of the source, which are not always exact repeats. Equal entries are not always repeated. Results filed as inconclusive are left out. The source made the active and inactive calls. The calls were made as follows, unless noted: active = hit-call score of the fitted dose curve at least 0.9, where 1 is the maximum; inactive = score below 0.9.

Key:
[1] = BSK_3C_Vis: BioMAP Diversity Plus: 3C Assay for Morphology Visualization (AID 2283025); conditions: primary human endothelial cells (HUVEC);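 also: fitted both ways so gain or loss versus DMSO counts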
How it was run: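 Human umbilical vein endothelial cells in the 3C system were imaged by light microscopy 24 h after chemical dosing to record cell morphology. Activity was fitted bidirectionally against DMSO as negative control and baseline; the endpoint serves as a background control.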

[2] = read-out: Transforming growth factor beta 1 (TGFb1), TGFB1 (gene 7040); assay: BSK_BE3C_TGFb1: BioMAP Diversity Plus: BE3C Assay for Transforming growth factor beta 1 (TGFb1) Biomarker Activity (AID 2283036); conditions: primary human bronchial epithelial cells; actives raise or lower the signal
How it was run: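 Human primary bronchial epithelial cells (BE3C system) were dosed with chemical and TGF-b1 levels measured by ELISA at 24 h. Activity was fitted bidirectionally relative to DMSO negative control as baseline.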

[3] = read-out: Transforming growth factor beta 1 (TGFb1), TGFB1 (gene 7040); assay: BSK_KF3CT_TGFb1: BioMAP Diversity Plus: KF3CT Assay for Transforming growth factor beta 1 (TGFb1) Biomarker Activity (AID 2283072); conditions: primary human keratinocytes with fibroblasts; actives raise or lower the signal
How it was run: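 Human keratinocyte plus foreskin fibroblast primary co-culture, dosed with chemical for 24 h. TGF-b1 quantified by ELISA. Activity fitted bidirectionally against DMSO negative control as baseline.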

[4] = biological target: human CYP2D6, CYP2D6 (gene 1565) (UniProt P10635); assay: NVS_ADME_hCYP2D6: NovaScreen (NVS) CYP450-related Enzyme Activity (ADME) Assay for human CYP2D6 (AID 2283107; active = hit-call score of the fitted dose curve at least 0.9, where 1 is the maximum)
Chain of human CYP2D6, CYP2D6 (gene 1565) (P10635 whole entry, looked up): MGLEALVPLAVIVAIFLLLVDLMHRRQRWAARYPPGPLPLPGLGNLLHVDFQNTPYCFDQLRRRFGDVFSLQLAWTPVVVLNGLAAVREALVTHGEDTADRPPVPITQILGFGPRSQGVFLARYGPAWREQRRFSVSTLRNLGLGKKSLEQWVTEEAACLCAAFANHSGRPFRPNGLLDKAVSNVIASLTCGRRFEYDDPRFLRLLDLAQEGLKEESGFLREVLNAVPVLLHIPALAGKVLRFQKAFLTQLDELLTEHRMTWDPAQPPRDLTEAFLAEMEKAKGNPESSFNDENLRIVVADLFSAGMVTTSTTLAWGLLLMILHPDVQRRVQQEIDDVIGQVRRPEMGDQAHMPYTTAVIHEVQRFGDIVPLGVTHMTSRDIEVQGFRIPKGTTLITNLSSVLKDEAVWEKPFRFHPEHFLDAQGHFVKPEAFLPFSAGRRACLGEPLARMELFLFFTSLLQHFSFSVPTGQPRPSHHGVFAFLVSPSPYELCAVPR
How it was run: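 Biochemical fluorescence assay, insect-cell-derived enzyme. Read at 1 h; inhibition taken from loss of signal against acetonitrile. Screened at 10 uM in duplicate, with concentration series for actives.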

[5] = biological target: human Peroxisome Proliferator-activated Receptor alpha (PPARa), PPARA (gene 5465) (UniProt Q07869); assay: NVS_NR_hPPARa: NovaScreen (NVS) Nuclear Receptor Binding Assay for human Peroxisome Proliferator-activated Receptor alpha (PPARa) (AID 2283359; active = hit-call score of the fitted dose curve at least 0.9, where 1 is the maximum;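 also: activity means loss of TR-FRET signal versus DMSO baseline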)
Chain of human Peroxisome Proliferator-activated Receptor alpha (PPARa), PPARA (gene 5465) (Q07869 whole entry, looked up): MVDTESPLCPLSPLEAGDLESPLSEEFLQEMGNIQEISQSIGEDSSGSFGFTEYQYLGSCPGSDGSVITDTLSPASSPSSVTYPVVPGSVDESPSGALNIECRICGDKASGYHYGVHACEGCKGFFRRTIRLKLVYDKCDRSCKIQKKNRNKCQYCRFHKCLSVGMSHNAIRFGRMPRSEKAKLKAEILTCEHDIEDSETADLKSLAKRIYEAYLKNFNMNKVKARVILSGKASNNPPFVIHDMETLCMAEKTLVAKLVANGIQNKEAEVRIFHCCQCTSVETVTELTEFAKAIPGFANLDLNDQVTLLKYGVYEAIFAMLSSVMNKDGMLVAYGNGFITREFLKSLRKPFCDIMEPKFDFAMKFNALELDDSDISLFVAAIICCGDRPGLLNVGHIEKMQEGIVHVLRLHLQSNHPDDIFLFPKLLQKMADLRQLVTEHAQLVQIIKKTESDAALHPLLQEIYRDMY
How it was run: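 Cell-free TR-FRET binding assay with extracted PPARα protein, read 1 h after dosing. Primary screen in duplicate at 25 uM, with actives retested in concentration series. Loss of signal versus DMSO.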

[6] = CEETOX_H295R_MTT_cell_viability: Viability Assessment in the CeeTox HT-H295R MTT Assay (AID 2283718)
How it was run: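 Human H295R adrenal cells, prestimulated 48 h with 10 uM forskolin, were exposed 48 h to chemicals in 0.1% DMSO. Viability was measured in the same wells by MTT (0.5 mg/ml, 4 h, 37 C), absorbance 570/650 nm, as percent of controls.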

[7] = read-out: Plasminogen activator inhibitor-1 (PAI1), SERPINE1 (gene 5054); assay: BSK_MyoF_PAI1: BioMAP Diversity Plus: MyoF Assay for Plasminogen activator inhibitor-1 (PAI1) Biomarker Activity (AID 2284256); conditions: primary human lung fibroblasts
How it was run: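 In this multiplexed primary-cell system, fibroblasts from human lung received compound for 24 h before ELISA detection of PAI-1; overt toxicity was checked by SRB (0.1%, TCA-fixed, 560 nm) in parallel wells.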

[8] = read-out: Interleukin-8 (IL8), CXCL8 (gene 3576); assay: BSK_MyoF_IL8: BioMAP Diversity Plus: MyoF Assay for Interleukin-8 (IL8) Biomarker Activity (AID 2284261); conditions: primary human lung fibroblasts
How it was run: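 DMSO-normalised, upward-fitted IL-8 ELISA signal; human lung fibroblasts, 24 h chemical treatment.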

Decorin, DCN (gene 1634) = assay: BSK_MyoF_Decorin: BioMAP Diversity Plus: MyoF Assay for Decorin Biomarker Activity (AID 2284265); conditions: primary human lung fibroblasts
How it was run: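 In this multiplexed fibroblast system, secreted or surface decorin is detected by ELISA one day after dosing, with increases scored against the DMSO vehicle.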

[9] = BSK_MyoF_SRB: Viability Assessment in the BioMAP Diversity Plus: MyoF Assay (AID 2284267); conditions: primary human lung fibroblasts;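 also: total protein by SRB absorbance in parallel cultures as cytotoxicity measure; cells assessed 24 h after compound addition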
How it was run: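 Human lung fibroblasts dosed with chemical and assessed 24 h later for overt cytotoxicity in parallel cultures. Total protein quantified by sulforhodamine B staining (0.1% SRB after 10% TCA fixation), read at 560 nm, analysed in positive direction versus DMSO baseline.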

[10] = read-out: Matrix Metallopeptidase 1 (MMP1), MMP1 (gene 4312); assay: BSK_MyoF_MMP1: BioMAP Diversity Plus: MyoF Assay for Matrix Metallopeptidase 1 (MMP1) Biomarker Activity (AID 2284268); conditions: primary human lung fibroblasts
How it was run: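 Fibroblasts from human lung receive compound for 24 h before ELISA quantitation of MMP1. DMSO serves as baseline, and the endpoint is fitted for signal gain.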

[11] = CCTE_Padilla_ZF_Score.General: CCTE's 144 Hour Post-fertilization zebrafish Assay Score for General Malformation, Padilla Lab (AID 2284411)
How it was run: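 Wild-type zebrafish embryos were plated singly at 6-8 hpf in 10% Hanks' and exposed in sealed wells at 26C until rinsed on 5 dpf. At 6 dpf two blinded assessors scored mortality, hatching and malformations by stereomicroscopy; gain-of-signal versus DMSO.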

TTR (gene 7276) = assay: CCTE_GLTED_hTTR_0.125uM: CCTE's human Transthyretin (hTTR) Inhibition Assay, with 0.125uM TTR, Great Lakes Toxicology and Ecology Division (GLTED) Lab (AID 2284431);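 also: hits lower the fluorescence signal relative to DMSO baseline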
How it was run: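 Activity is defined as decreased ANSA fluorescence (ex 380, em 475) from human transthyretin, 0.125uM, following 2-hour chemical exposure in a cell-free setup, with DMSO as baseline.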

[12] = CCTE_Shafer_MEA_acute_AB: CCTE's Alamar Blue Assay for Cytotoxicity in the Neural Acute Assay, Shafer Lab (AID 2284069; active = hit-call score of the fitted dose curve at least 0.9, where 1 is the maximum;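 also: active compounds lower the viability signal compared with DMSO wells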)
How it was run: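 Resazurin reduction (CellTiter Blue, 1:6 in fresh medium) read at ex 544/em 590 nm marks viability loss relative to DMSO. Cells: primary rat cortical neuron networks on microelectrode arrays, treated after baseline recording at 13 or 15 days in vitro.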

[13] = biological target: human Phosphodiesterase 10 (PDE10), PDE10A (gene 10846) (UniProt Q9Y233); assay: NVS_ENZ_hPDE10: NovaScreen (NVS) Enzymatic Assay for human Phosphodiesterase 10 (PDE10) (AID 2283195; active = hit-call score of the fitted dose curve at least 0.9, where 1 is the maximum)
Chain of human Phosphodiesterase 10 (PDE10), PDE10A (gene 10846) (Q9Y233 whole entry, looked up): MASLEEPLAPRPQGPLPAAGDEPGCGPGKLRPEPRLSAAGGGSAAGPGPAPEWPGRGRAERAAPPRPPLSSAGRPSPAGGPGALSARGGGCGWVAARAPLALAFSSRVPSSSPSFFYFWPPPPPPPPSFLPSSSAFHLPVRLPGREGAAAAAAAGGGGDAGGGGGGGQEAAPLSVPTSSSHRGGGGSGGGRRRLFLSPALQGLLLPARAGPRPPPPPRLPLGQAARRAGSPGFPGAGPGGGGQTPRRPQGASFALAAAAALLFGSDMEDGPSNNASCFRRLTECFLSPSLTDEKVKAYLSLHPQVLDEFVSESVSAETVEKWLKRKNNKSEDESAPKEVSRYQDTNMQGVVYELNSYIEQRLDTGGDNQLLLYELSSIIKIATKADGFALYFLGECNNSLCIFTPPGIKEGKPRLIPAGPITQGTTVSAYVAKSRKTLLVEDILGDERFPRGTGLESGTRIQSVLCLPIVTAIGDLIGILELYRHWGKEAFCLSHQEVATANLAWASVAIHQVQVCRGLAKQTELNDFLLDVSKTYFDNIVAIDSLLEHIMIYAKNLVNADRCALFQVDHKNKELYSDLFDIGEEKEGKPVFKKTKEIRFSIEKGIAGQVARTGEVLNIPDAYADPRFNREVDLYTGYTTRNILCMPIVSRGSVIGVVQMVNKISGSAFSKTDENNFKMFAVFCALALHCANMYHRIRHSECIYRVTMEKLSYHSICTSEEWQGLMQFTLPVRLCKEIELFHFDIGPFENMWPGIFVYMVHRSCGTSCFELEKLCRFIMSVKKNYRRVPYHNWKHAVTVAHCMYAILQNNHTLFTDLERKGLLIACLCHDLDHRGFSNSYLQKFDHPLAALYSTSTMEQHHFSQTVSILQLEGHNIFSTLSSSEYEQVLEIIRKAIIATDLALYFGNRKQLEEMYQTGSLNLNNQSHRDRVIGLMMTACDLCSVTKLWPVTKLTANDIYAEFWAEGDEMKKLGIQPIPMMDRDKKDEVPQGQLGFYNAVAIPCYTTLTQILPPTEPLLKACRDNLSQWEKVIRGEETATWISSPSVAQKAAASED
How it was run: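 Recombinant human PDE10 with fluorescent substrate, 1 h, product separated by electrophoretic mobility shift. Loss of enzyme activity fitted against DMSO; initial screen 25 uM in duplicate, actives run to 50 uM maximum.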

[14] = biological target: Retinoic acid receptor alpha (Homo sapiens) (UniProt P10276); assay: ATG_RARa_TRANS: Attagene TRANS-FACTORIAL HepG2 Assay for human Retinoic Acid Receptor alpha (RARa) (AID 2283005; active = hit-call score of the fitted dose curve at least 0.9, where 1 is the maximum)
Chain of Retinoic acid receptor alpha (Homo sapiens) (P10276 whole entry, looked up, the tested form may be a part): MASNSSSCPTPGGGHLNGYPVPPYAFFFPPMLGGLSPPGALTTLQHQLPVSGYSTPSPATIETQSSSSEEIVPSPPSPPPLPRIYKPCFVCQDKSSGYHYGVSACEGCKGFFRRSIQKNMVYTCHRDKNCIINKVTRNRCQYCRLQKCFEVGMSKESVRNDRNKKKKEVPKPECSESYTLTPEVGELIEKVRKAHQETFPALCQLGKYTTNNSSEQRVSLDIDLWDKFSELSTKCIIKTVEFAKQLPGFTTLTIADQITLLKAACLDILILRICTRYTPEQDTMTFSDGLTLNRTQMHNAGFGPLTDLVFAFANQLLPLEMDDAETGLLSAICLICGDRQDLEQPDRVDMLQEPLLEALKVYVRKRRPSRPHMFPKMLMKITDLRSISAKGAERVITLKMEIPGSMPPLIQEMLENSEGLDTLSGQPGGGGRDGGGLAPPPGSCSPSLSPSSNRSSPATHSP
How it was run: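 HepG2 transiently transfected with multiplex GAL4-UAS reporter units including a human RARa–GAL4 chimera; 24 h compound exposure. Reporter mRNA quantified by RT-PCR, 6-FAM labeling and capillary electrophoresis; gain of signal versus DMSO.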

[15] = biological target: rat Peripheral-type Benzodiazepine Receptor (PBR), Tspo (gene 24230) (UniProt P16257); assay: NVS_MP_rPBR: NovaScreen (NVS) Membrane Protein Assay for rat Peripheral-type Benzodiazepine Receptor (PBR) (AID 2283335; active = hit-call score of the fitted dose curve at least 0.9, where 1 is the maximum)
Chain of rat Peripheral-type Benzodiazepine Receptor (PBR), Tspo (gene 24230) (P16257 whole entry, looked up): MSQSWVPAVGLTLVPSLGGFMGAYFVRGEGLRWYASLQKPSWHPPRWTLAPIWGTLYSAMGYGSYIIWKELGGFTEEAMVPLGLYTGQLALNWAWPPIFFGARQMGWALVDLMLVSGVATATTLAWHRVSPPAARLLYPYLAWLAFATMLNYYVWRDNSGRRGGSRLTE
How it was run: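 Radioligand displacement, rat kidney membrane prep, 1 h exposure, filter-based scintillation read; DMSO baseline, loss-of-signal scored. Primary screen at 25 uM in duplicate, actives followed up in concentration series.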

[16] = biological target: chimpanzee Androgen Receptor (AR), AR (gene 747460) (UniProt O97775); assay: NVS_NR_cAR: NovaScreen (NVS) Nuclear Receptor Binding Assay for chimpanzee Androgen Receptor (AR) (AID 2283346; active = hit-call score of the fitted dose curve at least 0.9, where 1 is the maximum;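 also: radioligand displacement from AR measured by scintillation counting in a cell-free assay; a loss of bound radioligand signal versus DMSO counts as binding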)
Chain of chimpanzee Androgen Receptor (AR), AR (gene 747460) (O97775 whole entry, looked up): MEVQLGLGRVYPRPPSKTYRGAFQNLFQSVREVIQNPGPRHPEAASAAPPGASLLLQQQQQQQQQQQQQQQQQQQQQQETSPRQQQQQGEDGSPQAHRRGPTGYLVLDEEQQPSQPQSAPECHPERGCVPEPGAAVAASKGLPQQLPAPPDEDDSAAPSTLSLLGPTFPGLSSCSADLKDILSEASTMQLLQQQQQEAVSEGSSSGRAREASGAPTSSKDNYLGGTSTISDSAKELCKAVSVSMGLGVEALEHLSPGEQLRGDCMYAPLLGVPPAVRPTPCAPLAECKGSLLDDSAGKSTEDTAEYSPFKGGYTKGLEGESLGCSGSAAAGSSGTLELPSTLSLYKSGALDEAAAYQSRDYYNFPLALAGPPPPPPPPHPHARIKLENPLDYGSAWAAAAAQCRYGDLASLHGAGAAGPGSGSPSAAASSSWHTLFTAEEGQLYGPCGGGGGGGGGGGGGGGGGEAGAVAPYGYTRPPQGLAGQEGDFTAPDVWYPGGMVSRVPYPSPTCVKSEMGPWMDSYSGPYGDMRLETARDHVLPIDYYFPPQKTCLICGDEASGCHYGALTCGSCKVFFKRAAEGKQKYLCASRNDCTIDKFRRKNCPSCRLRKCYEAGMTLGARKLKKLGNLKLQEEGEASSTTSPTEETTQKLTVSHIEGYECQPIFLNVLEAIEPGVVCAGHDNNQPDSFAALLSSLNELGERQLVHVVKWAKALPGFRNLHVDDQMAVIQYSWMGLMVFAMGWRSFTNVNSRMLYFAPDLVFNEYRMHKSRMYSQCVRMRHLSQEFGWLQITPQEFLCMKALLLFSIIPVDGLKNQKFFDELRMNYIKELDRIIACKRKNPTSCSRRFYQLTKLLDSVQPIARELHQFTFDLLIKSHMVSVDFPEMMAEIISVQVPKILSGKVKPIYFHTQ
How it was run: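 Radioligand binding to chimpanzee AR expressed in Sf9/Sf21 cells, cell-free, measured 72 h after dosing by lysate-based scintillation counting. Loss of signal vs DMSO; initial duplicate screen at 25 uM, actives retested in concentration series.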

[17] = biological target: Estrogen receptor (Homo sapiens) (UniProt P03372); assay: ATG_ERa_TRANS: Attagene TRANS-FACTORIAL HepG2 Assay for human Estrogen Receptor alpha (ERa) (AID 2282970; active = hit-call score of the fitted dose curve at least 0.9, where 1 is the maximum); conditions: HepG2 Attagene TRANS ERa GAL4 reporter, mRNA
Chain of Estrogen receptor (Homo sapiens) (P03372 whole entry, looked up, the tested form may be a part): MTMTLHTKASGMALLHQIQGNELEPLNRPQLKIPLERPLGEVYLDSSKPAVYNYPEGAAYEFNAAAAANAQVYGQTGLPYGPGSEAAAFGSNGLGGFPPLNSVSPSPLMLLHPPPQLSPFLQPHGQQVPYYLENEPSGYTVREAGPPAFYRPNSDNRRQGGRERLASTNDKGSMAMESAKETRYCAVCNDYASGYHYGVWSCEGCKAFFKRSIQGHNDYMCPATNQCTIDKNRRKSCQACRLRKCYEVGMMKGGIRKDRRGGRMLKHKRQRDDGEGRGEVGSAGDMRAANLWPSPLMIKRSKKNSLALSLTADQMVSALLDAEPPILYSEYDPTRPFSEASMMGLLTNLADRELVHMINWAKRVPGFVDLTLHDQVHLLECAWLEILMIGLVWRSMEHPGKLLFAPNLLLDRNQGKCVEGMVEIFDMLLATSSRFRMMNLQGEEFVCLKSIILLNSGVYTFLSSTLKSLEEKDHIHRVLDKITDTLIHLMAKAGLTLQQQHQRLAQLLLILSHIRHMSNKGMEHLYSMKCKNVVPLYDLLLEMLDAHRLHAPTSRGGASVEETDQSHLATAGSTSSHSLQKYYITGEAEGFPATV
How it was run: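 Multiplexed cell-based reporter format in HepG2: chimeric ERa-Gal4 protein drives GAL4-UAS reporter transcription. Fluorescent reporter mRNA quantified by capillary electrophoresis 24 hours after dosing; endpoint fitted as signal gain against DMSO.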

[18] = biological target: human Peripheral-type Benzodiazepine Receptor (PBR), TSPO (gene 706) (UniProt P30536); assay: NVS_MP_hPBR: NovaScreen (NVS) Membrane Protein Assay for human Peripheral-type Benzodiazepine Receptor (PBR) (AID 2283331; active = hit-call score of the fitted dose curve at least 0.9, where 1 is the maximum;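 also: hits reduce radioligand binding relative to DMSO baseline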)
Chain of human Peripheral-type Benzodiazepine Receptor (PBR), TSPO (gene 706) (P30536 whole entry, looked up): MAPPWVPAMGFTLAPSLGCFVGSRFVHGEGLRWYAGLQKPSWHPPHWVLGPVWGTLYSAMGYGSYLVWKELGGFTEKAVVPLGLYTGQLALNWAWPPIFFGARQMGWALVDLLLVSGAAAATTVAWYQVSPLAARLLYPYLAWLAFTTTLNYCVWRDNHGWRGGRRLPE
How it was run: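 Radioligand displacement on human colonic cell membranes, 1 h incubation; bound radioactivity by filtration and scintillation counting. Primary screen in duplicate at 25 uM single concentration, actives followed up in concentration series; loss of binding versus DMSO.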

Measured: AC50

Sc1nc2ccccc2s1
active: [4] 3 µM | [11] 5.5 µM | TTR (gene 7276) 9.1 µM
not listed: [12] | [13] | [14] | [15] | [16] | [17] | [18]
inactive: all other assays above

CCC[Si](OC(C)=O)(OC(C)=O)OC(C)=O
inactive: [12]

C[N+](C)(C)CC(=O)[O-]
inactive: [13]

CCCCCCCCCC/C=C/C1CC(=O)OC1=O (stereo unspecified)
inactive: [1] | [2] | [3] | [7] | [8] | Decorin, DCN (gene 1634) | [9] | [10]

Cc1ccnc(N)c1
inactive: [14]

CC[N+](CC)(CC(=O)Nc1c(C)cccc1C)Cc1ccccc1
inactive: [2] | [3] | [15] | [16] | [7] | [8] | Decorin, DCN (gene 1634) | [9] | [10]
active: [1] 39.8 µM | [4] 0.132 µM

COc1ccccc1Oc1c(NS(=O)(=O)c2ccc(C(C)(C)C)cc2)nc(-c2ncccn2)nc1OCCO
inactive: [12]

OC(C(F)(F)F)(C(F)(F)F)C(O)(C(F)(F)F)C(F)(F)F
inactive: [8]
active: [7] 53.5 µM | Decorin, DCN (gene 1634) 30 µM and 46.7 µM | [9] 36.7 µM and 37.8 µM | [10] 48.4 µM and 47.9 µM | [11] 1.18 µM

O=C(Oc1ccccc1)c1ccccc1
active: TTR (gene 7276) 24.2 µM

Cc1c(C(N)=O)cc([N+](=O)[O-])cc1[N+](=O)[O-]
inactive: [12]

CCCCC(CC)COC(=O)CS (stereo unspecified)
inactive: [5]

CCCCCCCCCCCCCCCCCC[N+](C)(C)C
inactive: [17] | [2] | Decorin, DCN (gene 1634) | [11]
active: [1] 1.34 µM | [3] 2.15 µM | [4] 0.826 µM | [13] 1.71 µM | [7] 3.36 µM | [8] 8.89 µM | [9] 3.6 µM | [10] 1.24 µM

CC(=[OH+])/C=C(/C)[O-].CC(=[OH+])/C=C(/C)[O-].CC(=[OH+])/C=C(/C)[O-].[Al]
inactive: [18]
active: [15] 7.03 µM

COc1ccc2ccccc2c1
inactive: [17]

CC(C)C1OCCN1CCOC(=O)NCCCCCCNC(=O)OCCN1CCOC1C(C)C (stereo unspecified)
inactive: [12]
